Assay outcomes from PubChem.
Only some compounds are listed: those with a hit (about 1.8% of all), similar ones and a draw of the others.
Measles CPE: protection of cells from measles virus; protection (pct of control), % at 4 µM; 140,000 tested, 1.5% active; Measles virus-infected cells, CPE protection, absorbance; in the data active = protection mostly above about 24%, no sharp cut-off; inactive = mostly below about 26%
sdo1 growth: compounds rescuing growth of sdo1-depleted yeast, bone marrow failure model; z-score at 10 µM; 140,000 tested, 0.21% active; AID 817; S. cerevisiae sdo1-depleted JHY4D growth rescue, OD600 30 h; active compounds read high; pdr5 snq2 efflux-pump mutant strain;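 active = z-score above 3 at both the 24 hr and the 30 hr optical density reads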;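 also: z-score against mean and SD of all compound wells on the same plate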
Phagocytosis inh: macrophage phagocytosis inhibition; J774A.1 macrophage IgG-bead phagocytosis, imaging; inhibition, % at 5 µM; 110,000 tested, 0.07% active;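 active = inhibition above the mean of the plate negative controls plus 5 SD, cut at about 13% in these data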;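 also: phagocytic index as fraction of beads internalized from green versus red external bead signal; plate controls were DMSO negative control for no effect and cytochalasin-D positive control for full effect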
* hit, by the source's call; nt = no result given.

SMILES	Measles CPE	sdo1 growth	Phagocytosis inh
COc1ccc(S(=O)(=O)N(CC(C)C)CC(C)C)c2cccnc12	17.0	-1.81	-0.5
C/C(=N\Nc1nc(Cl)c(Cl)cc1Cl)c1ccc(S(=O)(=O)NCc2ccco2)cc1	13.4	-0.4	1.7
COc1ccc(/C=C2/C(=O)OCc3cc(OC)c(OC)cc32)cc1	8.0	-1.07	-3.3
CCN(CC)c1ccc(Nc2nc(N3CCOCC3)c3ccccc3n2)cc1	6.1	-0.8	1.6
Cc1ccc(NC(=O)c2cc(S(=O)(=O)N3CCCCC3)cs2)cc1	6.8	-0.75	-1.5
CC[n+]1c(-c2ccccc2)csc1Nc1c(C)n(C)n(-c2ccccc2)c1=O	5.8	-0.1	-5.7
COCCN(C(=O)Cc1cccs1)c1nnc(-c2cccnc2)s1	20.1*	0.44	-0.7
Cc1ccc(S(=O)(=O)c2cc3ccccc3oc2=Nc2ccc3c(c2)OCCO3)cc1	7.0	0.35	1.0
CCOC(=O)N1CCC(NC(=O)c2ccc(CNS(=O)(=O)c3ccc(F)cc3)cc2)CC1	7.5	-1.05	-4.9
Clc1ccc(Cn2c(-c3cccnc3Cl)nc3ccccc32)cc1	32.6*	-1.74	nt
CN(C(=O)c1cccnc1)c1nnc(-c2cnccn2)s1	2.5	0.19	-2.7
COC(=O)NC1CSCC1OC(=O)CN1C(=O)c2ccccc2C1=O (configuration not stated)	7.2	0.51	-0.4
Cc1cccc(C)c1OCc1nc2ccccc2c(=O)n1/N=C/c1c[nH]c2ccccc12	9.6	-1.53	-10.1
CCC(C(=O)OCC(=O)Nc1cc(Cl)ccc1Cl)c1ccccc1 (configuration not stated)	13.8	-0.96	-13.5
CSc1nc(-c2ccc(Cl)cc2Cl)[nH]c(=O)c1C#N	54.8*	1.33	-2.3
O=C(c1cccc(C(=O)N2CCN(c3ccccc3F)CC2)c1)N1CCN(c2ccccc2F)CC1	5.1	1.43	5.4
CCS(=O)(=O)Nc1ccc(-c2nnc(SCC(=O)c3cccc(OC)c3)o2)cc1	5.7	0.15	-1.4
Cc1c(C2C(C#N)=C(N)OC3=C2C(=O)CCC3)cnn1C (configuration not stated)	6.2	0.47	-5.5
CCCCn1c(SCc2nc3ccccc3s2)nc2ccccc2c1=O	4.5	-0.95	-13.7
CC/C(=C\C(=O)c1cccnc1)Nc1ccc(C)c(C)c1	2.6	-0.03	-0.5
O=C(NCCc1ccccc1)C1CCCN1C(=O)Nc1ccc(F)cc1 (configuration not stated)	28.6*	1.22	-1.1
c1cnc(N2CC[N+]3(CCCC3)CC2)nc1	4.2	0.48	-2.1
CCn1c(CNc2nc3ccccc3n2C(C)C)nc2ccccc21	15.7	-0.26	0.5
CCOC(=O)C1CCCC(NS(=O)(=O)c2ccc(NC(C)=O)cc2)C1 (configuration not stated)	91.4*	1.73	-2.5
O=C(NCCc1c[nH]c2ccccc12)c1cccnc1	74.2*	0.57	-1.5
SMILES	Measles CPE	sdo1 growth	Phagocytosis inh
O=[N+]([O-])c1c(Nc2ccccc2)ccc2nonc12	28.1*	0.37	-0.6
O=C(CSc1nc2ccccc2c(=O)[nH]1)N1CCN(S(=O)(=O)c2ccccc2)CC1	7.6	-0.58	nt
Cc1ccc(N2C(=O)NC3(CCCCC3)C2=O)cc1	7.0	1.34	-0.6
N#C/C(=C\c1cccs1)C(=O)NCC1CCCO1 (configuration not stated)	46.0	0.7	nt
COc1ccc([N+](=O)[O-])cc1NC(=O)CSc1ccccc1	66.2*	-1.1	1.9
O=C(CC(NC(=O)c1ccccc1Cl)c1ccccc1)NCCc1ccc(Cl)cc1 (configuration not stated)	40.5*	-1.39	-0.5
Nc1ccccc1-c1nnc(SCc2ccccc2F)[nH]c1=O	2.2	-0.96	-2.6
CC(=O)Oc1ccc(C(=O)Nc2cc(NC(=O)c3ccc(OC(C)=O)cc3)cc(C(=O)NC(C)(C)C)c2)cc1	15.3	-0.38	-3.2
O=C(NC1CCCC1)C(c1cccs1)N(C(=O)c1ccco1)c1ccc2c(c1)OCO2 (configuration not stated)	14.5	0.94	nt
CCOC(=O)CSC1=Nc2ccccc2C2=NC(CC(=O)NCc3ccc4c(c3)OCO4)C(=O)N12 (configuration not stated)	7.9	-0.44	-5.1
Cc1nc2c(=O)n(C)c(=O)n(C)c2nc1Cl	0.1	0.37	-1.4
CCOC(=O)/C(=C/c1ccccc1)NC(=O)c1ccco1	5.4	0.88	nt
CCOc1ccccc1OCCCOc1ccc(C)cc1Cl	8.3	0.45	1.5
CCCC(=O)Nc1cc(S(=O)(=O)N(CC)CC)ccc1Cl	3.7	-0.39	10.4
CCOC(=O)c1nn(-c2ccc(C)cc2)c2nc(Nc3ccccc3)cc(=O)n12	8.6	-0.76	-1.1
O=C(Nc1nc(-c2ccccc2)cs1)c1cccs1	1.1	-1.82	-0.9
CC(=O)N(c1c(C)n(C)n(-c2ccccc2)c1=O)C1(C(=O)NC2CCCCC2)CCCCC1	31.8	0.61	nt
O=C(O)C1C2CCC(O2)C1C(=O)Nc1cnn(Cc2ccccc2)c1 (configuration not stated)	7.0	0.57	0.0
N#CCSCC(=O)Nc1ccc(Br)cc1	73.2*	0.83	-2.2
Cc1cc2ccc(C)c(C)c2nc1SCC(=O)c1cccs1	31.9*	-1.29	-0.4
Cc1cc(C(=O)CN2C(=O)NC3(CCCc4sccc43)C2=O)c(C)n1-c1ccc(Cl)cc1 (configuration not stated)	38.8*	0.02	-1.5
COCCNC(=O)c1ccc(NC(C)=O)cc1	51.8*	0.7	-0.8
O=C(COC(=O)CNS(=O)(=O)c1ccc(F)c(F)c1F)Nc1ccc(OC(F)F)cc1	6.0	-0.86	-14.3
CC(Oc1ccc(Cl)cc1Cl)C(=O)Nc1ccncc1 (configuration not stated)	9.2	-2.54	-0.8
CCOc1ccc(-n2nnnc2-c2nc3ccccc3s2)cc1	26.2*	0.66	-0.3
SMILES	Measles CPE	sdo1 growth	Phagocytosis inh
c1ccc2c(CCNc3ncnc4nc[nH]c34)cccc2c1	7.3	0.01	nt
COc1ccc(C(=O)Nc2sc(C)c(-c3ccccc3)c2C#N)cc1OC	13.3	-0.48	-0.1
O=C(CSc1ccccc1)NCc1cccnc1	39.7*	1.53	0.2
O=C(Cc1ncc(C(F)(F)F)cc1Cl)N1CCN(c2ccc(F)cc2)CC1	6.5	-0.11	0.5
CCOc1cc(C(=O)N(C)Cc2cc3ccccc3[nH]c2=O)cc(OCC)c1OCC	64.0*	-0.39	-0.5
O=C(Nc1cccc([N+](=O)[O-])c1)c1[nH]ncc1Cl	18.7	0.35	-1.2
COc1ccccc1CNC(=O)CCC(=O)Nc1nnc(C)s1	51.3*	-0.72	-3.1
O=S(=O)(NC1CC1)c1ccc(S(=O)(=O)N2CCc3ccccc32)cc1	44.1*	-0.21	1.2
COCCCNC(=O)c1cccc(C(=O)NCCCOC)c1	23.1*	0.87	-0.5
O=C(NC1CCCC1)C(c1ccsc1)N(Cc1ccccc1)C(=O)Cc1cccs1 (configuration not stated)	63.0*	-1.36	nt
